Test [1] can be described thus: P-glycoprotein substrates identified in KB-3-1 adenocarcinoma cell line, qHTS therapeutic library screen (AID 1346986). Further: nearly all actives have a fitted effect of over 60% in size.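 Further: potency is for cytotoxicity meaning loss of cell viability.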 In outline:
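KB-3-1 parental and colchicine-selected P-gp-overexpressing KB-8-5-11 cells (colchicine omitted during assay), 500 cells/well, dosed in dose-response for 72 h at 37 °C; CellTiter-Glo luminescence. Cytotoxic: curve class -1.1 to -2.4, max response >50%, AC50 < 10 uM.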
(qHTS replaces the single test concentration by a dilution series.)

The nature of test [2]: P-glycoprotein substrates identified in KB-8-5-11 adenocarcinoma cell line, qHTS therapeutic library screen (AID 1346987). Further: nearly all actives have a fitted effect of over 65% in size. A digest of the protocol: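 Steps: plate 500 KB-8-5-11 cells/well in DMEM + 10% FCS (colchicine removed); pin compounds in dose-response; incubate 72 h, 37 degree C, 5% CO2; add CellTiter-Glo, 5 min; read luminescence.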

Where “and” joins values, the source holds several entries; their conditions need not be identical. Identical values can stand only once. Records with an inconclusive call do not appear. Calls of active or inactive are those of the source. The call rests on the fitted dose curve; in most records, active means well fitted curve in the direction sought with a large enough effect; inconclusive means small, poorly fitted or top-dose-only effect, or another doubt; inactive means no such curve, though single readings can be large; an effect the other way counts as inactive or inconclusive. Where a SMILES comes first, the peptide text is derived from it. The star is where a group is joined. AFC = O=c1cc(C(F)(F)F)c2ccc(N*)cc2o1
Potency means the concentration at half of the fitted maximal effect.

As for `C=C(C)C1CCC2(C(=O)O[C@@H]3O[C@H](CO[C@@H]4O[C@H](CO)[C@@H](O)[C@H](O)[C@H]4O)[C@@H](O)[C@H](O[C@@H]4O[C@@H](C)[C@H](O)[C@@H](O)[C@H]4O)[C@H]3O)CCC3(C(=O)O)C(CCC4C5(C)CCC(O)C(C)(C)C5CCC43C)C12` (some centres undefined), the outcome in test [1] and in test [2] was “inactive [at 9.29 µM]” throughout.
Consider `C=C1CC23CC1CCC2C12OC(=O)C(C)(CCC1O)C2C3C(=O)O` (centres undefined), for which the Potency result in test [1] and in test [2] was “inactive” throughout.
In the case of `O=C(O)c1cc(-c2c(-c3ccccc3)nn3ccccc23)n[nH]c1=O`, the Potency result in test [1] and in test [2] was “inactive” in each case.
Consider `O=C(OC1C=C(CO)C2C(OC3OC(CO)C(O)C(O)C3O)OC=CC12)c1ccc(O)cc1` (centres undefined), for which the Potency entry in test [1] and in test [2] was “inactive” in each case.
As to `C=C1C(=O)OC2CC(C)=C(C(C)CCCO)C(O)C12` (centres undefined), the Potency entry in test [1] and in test [2] was “inactive” in each case.
On to `CC(=O)OC[C@H]1O[C@H](O[C@]2(CO)O[C@H](CO)[C@@H](OC(=O)/C=C/c3ccccc3)[C@@H]2O)[C@H](O)[C@@H](O)[C@@H]1O`, for which the Potency entry in test [1] and in test [2] was “inactive” each time.
In the case of `COc1ccc(C(O)C(C)OC2OC(CO)C(O)C(O)C2O)cc1` (centres undefined), the Potency entry in test [1] and in test [2] was “inactive” in each case.
Regarding `O=C(O[C@H]1[C@@H]2C=CO[C@@H](O[C@@H]3O[C@H](CO)[C@@H](O)[C@H](O)[C@H]3O)[C@@H]2[C@@]2(CO)O[C@@H]12)c1ccccc1`, the Potency result in test [1] and in test [2] was “inactive” throughout.
Take `C=C1C[C@]23C[C@H]1CC[C@H]2C1=C[C@H]2OC(=O)[C@@](C)([C@H]1[C@@H]3C(=O)O)[C@H]2O`: the Potency result in test [1] and in test [2] was “inactive” in each case.
For the compound `Nc1nccn2c(C3CCC(C(=O)O)CC3)nc(-c3cc4cccc(Cl)c4[nH]3)c12` (centres undefined), the Potency is 1640 nM (active) in test [1] and 1.46 µM (active) in test [2].
For `CC/C=C\CCO[C@@H]1O[C@H](CO[C@@H]2OC[C@H](O)[C@H](O)[C@H]2O)[C@@H](O)[C@H](O)[C@H]1O`, in that order: “inactive” and “inactive”.
The matching figures for `CC1(C)C[C@H](O)C[C@@]2(C)OC(=O)C=C12`: “inactive” and “inactive”.
For `CC(=O)C12OC(C)(C)OC1CC1C3CCC4=CC(=O)C=CC4(C)C3(F)C(O)CC12C` (centres undefined), in that order: “inactive” and “inactive”.
Turning to `CC(=O)c1cc2c(cc1O)OC(C)(C)C=C2`, the Potency entry in test [1] and in test [2] was “inactive” throughout.
As to `O=C(O)/C=C/c1ccc(O)c(O[C@@H]2O[C@H](CO)[C@@H](O)[C@H](O)[C@H]2O)c1`, the Potency entry in test [1] and in test [2] was “inactive” in each case.
`COC(=O)c1cc(OC)cc(OC)c1C(=O)c1c(OC)cc2c(c1O)C1CCCC(C)(O2)O1` (centres undefined): the Potency entry in test [1] and in test [2] was “inactive” throughout.
Consider `COc1cc2c(c(OC)c1CC=C(C)C)C[C@H](c1ccc(O)cc1O)CO2`, for which the Potency entry in test [1] and in test [2] was “inactive” each time.
Turning to `CC1(C)CC2C=C(C(=O)O)C3COC(=O)C(O)(CO)C23C1` (centres undefined), the Potency entry in test [1] and in test [2] was “inactive” each time.
As for `CC(=O)N[C@@H](Cc1c[nH]c2ccccc12)C(=O)N[C@@H](CCC(=O)O)C(=O)N[C@@H](Cc1cnc[nH]1)C(=O)N[C@@H](CC(=O)O)C(=O)Nc1ccc2c(C(F)(F)F)cc(=O)oc2c1` (Ac-WEHD-{AFC}), the Potency entry in test [1] and in test [2] was “inactive” each time.
As to `COc1cc(Nc2nc3ccccc3nc2NS(=O)(=O)c2ccc(NC(=O)c3ccc(OC)c(C)c3)cc2)cc(OC)c1`, the Potency entry in test [1] and in test [2] was “inactive” in each case.
With `CC1=C(C(=O)OCc2ccccc2)C(c2ccc(-c3ccccc3)cc2)NC(=O)N1CCCCCC(=O)O` (centres undefined), the Potency result in test [1] and in test [2] was “inactive” in each case.
As to `COc1c(C)c(OCC(O)C(C)(C)O)cc2c1COC2=O` (centres undefined), the Potency entry in test [1] and in test [2] was “inactive” in each case.
Consider `C=C1C(O)C[C@@H]2C(C(=O)O)=CO[C@@H](O[C@@H]3O[C@H](CO)[C@@H](O)[C@H](O)[C@H]3OC(=O)c3ccc(O)cc3)[C@H]12` (some centres undefined), for which the Potency entry in test [1] and in test [2] was “inactive” in each case.
For the compound `O=C(Nc1ccn[nH]1)c1c(F)cccc1F`, the Potency entry in test [1] and in test [2] was “inactive” in each case.
As for `CC(NC(=O)C(O)C(C)C)C(=O)NC1C(=O)N(C)CCc2ccccc21` (centres undefined), the Potency result in test [1] and in test [2] was “inactive” in each case.
Take `C=C1[C@H](OC(C)=O)[C@H]2[C@@H](OC(C)=O)[C@](C)(OC(C)=O)C[C@]2(OC(C)=O)C(=O)[C@H](C)/C=C/C(C)(C)C(=O)[C@H](OC(=O)C(C)CC)[C@H]1OC(C)=O` (some centres undefined): the Potency result in test [1] and in test [2] was “inactive” throughout.
On to `C[C@@H]1O[C@@H](O[C@H]2[C@H](O)[C@@H](O[C@@H]3O[C@H](CO)[C@@H](O)[C@H](O[C@@H]4O[C@H](CO)[C@@H](O)[C@H](O)[C@H]4O)[C@H]3O)[C@H](O[C@H]3CC[C@@]4(C)C(=CC[C@@H]5C4CC[C@@]4(C)C5C[C@@H]5OC6(CC[C@@](C)(CO[C@@H]7O[C@H](CO)[C@@H](O)[C@H](O)[C@H]7O)O6)[C@@H](C)[C@@H]54)C3)O[C@@H]2CO)[C@H](O)[C@H](O)[C@H]1OC1OC(CO)C(O)C(O)C1O` (some centres undefined), for which the outcome in test [1] and in test [2] was “inactive [at 9.29 µM]” throughout.
As for `CC1CC(O)C2(OC1=O)OC1C(O)C3C4CCC5CC(OC6OC(CO)C(O)C(O)C6OC6OC(C)C(O)C(O)C6O)CCC5(C)C4CCC3(C)C1C2C` (centres undefined), the Potency result in test [1] and in test [2] was “inactive” in each case.
As to `O=C1NC(Cc2c[nH]c3ccccc23)C(=O)NC1Cc1c[nH]c2ccccc12` (centres undefined), the Potency result in test [1] and in test [2] was “inactive” in each case.
For the compound `CC1CCC23COC(=O)C2=CC(O)CC3C1(C)CCC1=CC(O)OC1=O` (centres undefined), the Potency entry in test [1] and in test [2] was “inactive” in each case.
For the compound `CC(=O)N[C@@H](CCCCN)C(=O)N(C)[C@@H](CC(C)C)C(=O)N[C@H](C(=O)N(C)[C@@H](Cc1ccccc1)C(=O)N[C@H](Cc1ccccc1)C(N)=O)C(C)C`, the outcome in test [1] and in test [2] was “inactive [at 5.11 µM]” each time.
With `C=C(C(=O)O)C1CCC2(C)CCCC(C)(O)C2C1` (centres undefined), the Potency result in test [1] and in test [2] was “inactive” in each case.
As for `CC/C=C\CC1C(=O)C=CC1(CCCCCCCC(=O)O)OC(C)=O` (centres undefined), the Potency entry in test [1] and in test [2] was “inactive” throughout.
For `COC(=O)CCSCc1ccc(-c2onc(C)c2NC(=O)OC(C)c2ccccc2Cl)cc1` (centres undefined), the Potency result in test [1] and in test [2] was “inactive” throughout.
Take `CCCCNc1ncc2c(-c3ccc(CN4CCN(C)CC4)cc3)cn(C3CCC(O)CC3)c2n1` (centres undefined): the Potency in test [1] was 517 nM (active); in test [2], 1.3 µM (active).
Consider `CC1=C(/C=C/C(C)=C\C=C\C(C)=C/C(=O)O)C(C)(C)CCC1`, for which the Potency entry in test [1] and in test [2] was “inactive” throughout.
Take `C=C1C(=O)OC2C1C(O)CC1(C)C(O)CCC(C=O)C21` (centres undefined): the Potency result in test [1] and in test [2] was “inactive” in each case.
Take `CCS(=O)(=O)N1CCN(c2ccc(Nc3ncc(C(N)=O)c(NC4CC4)n3)cc2)CC1`: the Potency in test [1] is 4610 nM (active); in test [2], 7.31 µM (active).
On to `CC(C)=CCC[C@](C)(O)[C@H]1CC[C@]2(C)[C@@H]1[C@H](O)CC1[C@@]3(C)CC[C@H](O)C(C)(C)C3[C@@H](O[C@@H]3O[C@H](CO)[C@@H](O)[C@H](O)[C@H]3O[C@@H]3OC[C@@H](O)[C@H](O)[C@H]3O)C[C@]12C` (some centres undefined), for which the Potency entry in test [1] and in test [2] was “inactive” each time.
Regarding `NC(=O)[C@H](O[C@@H]1O[C@H](CO)[C@@H](O)[C@H](O)[C@H]1O)c1ccccc1`, the Potency result in test [1] and in test [2] was “inactive” each time.
`C[C@@H]1C[C@H]2O[C@@H]2/C=C\C=C\C(=O)Cc2c(Cl)c(O)cc(O)c2C(=O)O1`: the Potency is 2860 nM (active) in test [1]; 438 nM (active) and 5.7 µM (active) in test [2].
As to `CCOC(=O)C(CCc1ccccc1)NC1CSC(c2cccs2)CN(CC(=O)O)C1=O` (centres undefined), the Potency entry in test [1] and in test [2] was “inactive” each time.

The record behind these values is PubChem BioAssay (NCATS).
